An excerpt weighted towards active compounds, which were near 2.2% of everything screened.
DENV2 CPE rescue: protects cells from dengue virus 2 cytopathic effect; CPE inhibition, % at 9.99 µM; 350,000 compounds, 1.7% hits; DENV2-infected cells, cytopathic effect rescue, plate reader; in the data active means CPE inhibition above about 20%, passing the limit was not always enough; inconclusive means no clear call, values can overlap the other calls; tested in BHK-21 cells;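 further: 0% = median of neutral control wells and 100% = median of positive control wells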
C2C12 statin: suppressors of simvastatin-induced myotoxicity in C2C12 myotubes; ATP luminescence, 48 h; scaled: DMSO 0, geranylgeraniol control 100; rescue of ATP level, % at 7.49 µM; 330,000 compounds, 0.78% hits; AID 602340;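 active means mean ATP rescue above about 67%, or every replicate alone reaching that limit, limit read from the data, passing the limit was not always enough; inconclusive means no clear call, values can overlap the other calls; inactive means mean under the limit and some replicate under it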;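 further: myotubes were challenged with 10 µM simvastatin during compound exposure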
PvdQ inh: P. aeruginosa PvdQ acylase inhibition. inhibition, % at 10 µM. purified PvdQ acylase, fluorescence plate reader. 340,000 compounds, 0.063% hits; in the data active means inhibition above about 30%, passing the limit was not always enough; inconclusive means no clear call, values can overlap the other calls;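 further: 0% = vehicle neutral wells and 100% = reference inhibitor wells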
PGC1a acetyl inh: lowers PGC1a acetylation signal in U2OS cells; AlphaScreen anti-acetyl-lysine; with virally co-expressed GCN5 acetyltransferase; inhibition, % at 15.6 µM; 350,000 compounds, 0.17% hits; AID 651687;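 active means every replicate shows inhibition of at least 40%; inconclusive means mean inhibition at least 40% but some replicate below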;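 further: 0% = neutral control wells and 100% = positive control wells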
miR-122 sensor: miR-122 inhibition in Huh7 cells. 340,000 compounds, 0.3% hits. activation (reporter increase), % at 12.5 µM. Huh7 miR-122 Renilla luciferase sensor, 48 h; neutral wells = 0, positive control = 100;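 active means mean replicate activation score at least 90 and every replicate individually at or above 90; inconclusive means only one of the two criteria met; inactive means neither criterion met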;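 further: higher luciferase means less miR-122 activity so hits act as miR-122 inhibitors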
Starred values were filed as active, the others as inactive; ? = inconclusive; / = not tested or not shown; [ ] = another dose, or the depositor's remark.

SMILES | DENV2 CPE rescue | C2C12 statin | PvdQ inh | PGC1a acetyl inh | miR-122 sensor
CN1C(=O)c2cc(NC(=O)c3cscn3)ccc2OC[C@H]2O[C@H](CC(=O)NCc3ccc(Cl)c(Cl)c3)CC[C@H]21 | 5.4 | 78.2* | / | -6.0 | -28.3[16.7 µM]
CN(C)C1=NC[C@H](Cc2ccccc2)N1CCC1CCCC1 | 6.9 | -55.3 | -0.3 | 7.0 | 0.1
C[C@@H]1CN([C@H](C)CO)C(=O)c2cccc(NS(=O)(=O)c3ccc(F)cc3)c2O[C@H]1CN(C)C | 5.5 | 0.5 | / | -2.4 | 2.7[16.7 µM]
Cc1cc(C)c(C)c(S(=O)(=O)Nc2ccc3cn[nH]c3c2)c1C | -7.4 | -5.5 | -10.9 | -0.5 | 157.5*
OC[C@@H]1[C@H](c2ccc(C#Cc3ccccc3)cc2)[C@H]2CN(CC3CCOCC3)CCCCN12 | -9.4 | / | / | -18.5 | -4.2[16.7 µM]
COc1ccc(C(=O)Nc2ccc3c(c2)C(=O)N(C)C[C@H](OC)[C@H](C)CN(C)[C@H](C)CO3)cc1 | -3.4 | -11.6 | / | 3.6 | /
Cc1ccccc1NC(=O)/C(=C\c1cccs1)NC(=O)c1ccco1 | / | / | 7.9 | / | /
O=C1C(Cl)=C(Nc2ccc3cn[nH]c3c2)C(=O)c2ccccc21 | -0.4 | -314.7 | 5.7 | 54.7* | -26.5
CN1C(=O)c2cc(NC(=O)Cc3cccs3)ccc2OC[C@H]2O[C@H](CC(=O)NCc3ccc(-c4ccccc4)cc3)CC[C@@H]21 | 0.5 | -11.9 | / | -2.0 | -18.3[16.7 µM]
COc1ccc(C#Cc2ccc([C@@H]3[C@@H](CO)N4C(=O)CN(C(=O)c5ccccc5)C[C@@H]34)cc2)cc1 | 2.3 | / | / | 1.7 | /
O=C(CN1CCN(S(=O)(=O)c2ccc(Br)cc2)CC1)Nc1ccc2c(c1)OCCO2 | / | 144.0* | -6.5 | -20.0 | 0.8
COc1cccc(C2(c3cccc(OC)c3)CC2C(=O)Nc2ccccc2Cl)c1 (centres undefined) | 6.7 | / | -7.1 | / | 67.0
C[C@H](CO)N1C[C@H](C)[C@@H](CN(C)C)OCCCC[C@H](C)Oc2ccc(NC(=O)c3ccncc3)cc2C1=O | 64.8* | -24.8 | / | -8.8 | 7.4[16.7 µM]
CCN1[C@@H]2c3ccc(-c4ccc(OC)cc4)c(=O)n3C[C@H]1[C@H](CO)[C@H]2C(=O)NCC1CC1 | 16.3 | -3.4 | / | 3.7 | 4.6[16.7 µM]
C[C@H]1CCCCO[C@H](CN(C)C(=O)CCCN(C)C)[C@@H](C)CN([C@@H](C)CO)C(=O)c2cc(NC(=O)Cc3ccccc3)ccc2O1 | 29.0* | / | / | 0.5 | -4.9[16.7 µM]
Cc1ccc(SCCNC(=O)c2ccccc2)cc1 | / | -20.6 | -5.1 | -6.9 | 0.3
C[C@@H]1CN([C@H](C)CO)C(=O)Cc2cc(NC(=O)CCCCCC(=O)Nc3ccccc3N)ccc2O[C@@H]1CN(C)Cc1ccc(-c2ccccc2)cc1 | 4.3 | 28.6 | / | -2.3 | -14.4[16.7 µM]
CCc1ccc(NC(=O)C(CC)Sc2nc3cc4c(cc3c(=O)n2Cc2ccco2)OCO4)cc1 (centres undefined) | / | -54.8 | -10.8 | / | 138.5*
C=C[C@@H](OC)[C@H](OC(=O)Nc1ccc(SC)cc1)c1ccc(OCCO)cc1 | 20.8* | / | / | 7.4 | /
CC(=O)NC(c1cccs1)c1cc([N+](=O)[O-])c2cccnc2c1O (centres undefined) | 86.7* | / | 1.5 | / | /
O=C(c1cnccn1)N1CC(=O)N2[C@H](C1)[C@@H](c1ccc(-c3ccccc3)cc1)[C@@H]2CO | 10.3 | / | / | 2.8 | /
CC(C)NC(=O)N1CCCCN2[C@H](C1)[C@H](c1ccc(C#CC3CC3)cc1)[C@@H]2CO | -10.4 | 31.6 | / | 4.1 | 3.9[16.7 µM]
Cc1ccc(/C=N/NC(=O)c2ccc(-n3cnnn3)cc2)cc1 | 32.4* | -5.2 | -5.0 | -2.9 | -2.5
O=S(=O)(Cc1cc(N2CCOCC2)nc(-c2ccccn2)n1)c1ccccc1 | 32.9* | / | 2.3 | 12.6 | /
Cc1ccccc1NC(=O)CCN1C(=O)CSC1=O | / | 9.7 | -9.0 | -1.0 | -8.6
COc1ccccc1Oc1ccc2c(c1)C(=O)N(c1ccccc1)C2=O | / | / | -15.4 | / | 14.0
CN(C)CC(=O)N[C@H]1CC[C@H](CC(=O)NCc2ccccc2F)O[C@H]1CO | 9.6 | -2.3 | / | 6.8 | /
COc1ccccc1NS(=O)(=O)c1cc(NC(=S)NCCN2CCOCC2)ccc1N1CCOCC1 | 3.8 | -6.0 | 2.9 | / | 217.0*
COCC(=O)N1[C@@H](CO)[C@H](c2ccc(-c3ccccc3)cc2)C12CN(C(C)=O)C2 | -6.5 | / | / | 1.8 | /

Source: PubChem (Broad Institute)
